Results: PubChem BioAssay (NCI)
The panel holds about 83,000 compounds, 20% with a hit somewhere; the sample as a whole holds those more often.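 In brief: 96-well plates, 48 h treatment, single concentration, percent growth endpoint.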 A number with no mark means an inactive call. The source made the active and inactive calls. Rule for the calls: active = growth percent below 10; inactive = the rest.

System: A549/ATCC NSCLC
Experiment: NCI-60 one-dose screen, 48 h (100 = growth as untreated, 0 = no growth, -100 = all killed)
Conditions: 10 µM unless noted

For COc1ccc2c(c1)c(CC(=O)[Se]CCC#N)c(C)n2C(=O)c1ccc(Cl)cc1, the growth was 2.64% (active).
For CN(C)CCN(C)c1ccc2ncc(C#Cc3cncc(C(=O)Nc4ccc(CN5CCN(C)CC5)c(C(F)(F)F)c4)c3)n2n1, the growth was -40.5% (active).
COc1ccc(CCOc2cc3c(cc2OC)CCN(C(=O)NCc2cocn2)C3c2ccc(C)cc2C)cc1 (configuration not stated) was tested, and the growth was 7.81% (active).

Point of comparison: NC(=O)c1c(NC(=O)c2ccccc2C(F)(F)F)sc2c1CCC(=O)C2, growth 94%. Against it:
- NC(N)=Nc1ccc(Oc2cccc(NC(N)=Nc3ccc(I)cc3F)c2)cc1 — lower, 68.7%
- CC(C)(C)c1ccc(C(=O)Nc2nc3ccc(O)cc3s2)cc1 — lower, 38.4%
- CC1(C)CC[C@]2(C(=O)N3CCOCC3)CC[C@]3(C)C(=CC[C@@H]4[C@@]5(C)C/C(=C/c6ccccn6)C(=O)C(C)(C)[C@@H]5CC[C@]43C)[C@@H]2C1 — lower, 54.5%
- CCO/C=N/C1=C(C#N)C(c2ccc(F)cc2)c2sc3c(C)cccc3c2O1 (configuration not stated) — lower, 22.4%
- COc1cc(-c2nc(SC(C)C)n(C(C)C)c(=O)c2C#N)ccc1OCc1ccccc1 — lower, 36.7%

System: 786-0 renal
Experiment: as above
Conditions: 10 µM unless noted

CN1CCN(Cc2ccc(NC(=O)c3cncc(C#Cc4cnc5ccc(NCCCO)nn45)c3)cc2C(F)(F)F)CC1 was tested, and the growth was -58.9% (active).
For NC(N)=Nc1ccc(Oc2cccc(Nc3ccc(Br)c(C(F)(F)F)c3)c2)cn1, the growth was -67.8% (active).
In the case of O=C(NNc1nc2cc(F)c(F)cc2n2c(CN3CC4CNCC4C3)ccc12)c1ncccn1 (configuration not stated), the growth is reported as 9.75% (active).
In the case of FC(F)(F)c1cc(Nc2cccc(Oc3ccc(NC4=NCCN4)nc3)c2)ccc1Cl, the growth is reported as -11.4% (active).
For COc1ccc2c(c1)c(CC(=O)[Se]CCC#N)c(C)n2C(=O)c1ccc(Cl)cc1, the growth was -45.3% (active).
For COc1ccc(CCOc2cc3c(cc2OC)CCN(C(=O)NCc2cocn2)C3c2ccc(C)cc2C)cc1 (configuration not stated), the growth was 5.15% (active).
For CC(C)(C)c1ccc(C(=O)Nc2nc3ccc(O)cc3s2)cc1, the growth was 2.03% (active).

Point of comparison: CC1(C)CC[C@]2(C(=O)N3CCOCC3)CC[C@]3(C)C(=CC[C@@H]4[C@@]5(C)C/C(=C/c6ccccn6)C(=O)C(C)(C)[C@@H]5CC[C@]43C)[C@@H]2C1, growth 64.4%. Against it:
- COC(=O)c1[nH]nc2c1C1(C(=O)N(C)c3ccccc31)C(C#N)=C(N)O2 (configuration not stated) — higher, 102%
- O=C(Cn1cc(-c2ccccc2)nn1)Nc1nc(-c2ccc(Cl)cc2)cs1 — higher, 88.6%
- COc1cc(OC)c(S(N)(=O)=O)cc1C(C)=O — higher, 101%
- COc1ccccc1N1CCN(C2=CC(=O)C(C)=C(C)C2=O)CC1 — higher, 108%
- Cn1ccnc1C(=O)/C=C/c1ccc(CNC(=O)c2ccc(F)cc2)cc1 — lower, 21.9%
- Cc1c(Cl)cccc1S(=O)(=O)Nc1ccc2c(c1)C(=O)N(C1CCC(=O)NC1=O)C2=O (configuration not stated) — higher, 78.9%
- NS(=O)(=O)c1ccc(-n2cc(-c3cccc(NC(=O)c4ccc(N5CCOCC5)c(C(F)(F)F)c4)c3)nn2)cc1 — lower, 33.6%
- CCc1cccc2c3c(sc12)C(c1ccc(OC)cc1)C(C#N)=C(/N=C/c1ccc(Cl)cc1)O3 (configuration not stated) — lower, 39.3%
- Nc1ncc(-c2ccc3ncnc(N4CCc5cc(F)c(F)cc54)c3c2)cn1 — lower, 14.2%
- COc1c(N2CC3CCCNC3C2)c(F)cc2c(=O)c(C(=O)N/N=C/c3ccc(Br)cc3)cn(C3CC3)c12 (configuration not stated) — higher, 85.3%
- COc1ccc(/C=C(\C#N)C(=O)N2c3ccccc3Sc3ccc(SC)cc32)cc1F — higher, 84.4%
- Cc1ccc(NC(=O)CNc2cc(C(N)=O)cc(F)c2C)c(Cl)c1 — higher, 92.9%
- CNC(=O)c1cc(Oc2ccc3nc(NC(=O)c4cccc(OC(F)(F)F)c4)sc3c2)ccn1 — lower, 50.4%
- O=C1CCCC2=C1C(c1c[nH]c3ccc(Br)cc13)Cc1cc(Br)ccc1N2 (configuration not stated) — lower, 41.2%
- COc1cc2oc(-c3cccc(C(=O)N[C@@H](CC(C)C)C(=O)OC(C)(C)C)c3)cc(=O)c2c(OC)c1OC — higher, 67.9%
- NC(N)=Nc1ccc(Nc2cccc(Nc3ccc(Cl)c(C(F)(F)F)c3)c2)cn1 — higher, 72.6%
- CC(=O)c1nnn(-c2c(C(=O)n3nc(C)cc3C)sc(=S)n2-c2ccccc2)c1C — higher, 111%
- CS(=O)(=O)Nc1cc(-c2ccc3ncc(C#N)c(N[C@H](CO)c4ccccc4)c3c2)cnc1Cl — lower, 54.8%
- COc1ccc(C(=O)CSc2nc3c(c(Nc4ccc(S(N)(=O)=O)cc4)n2)CCCC3)cc1 — higher, 101%
- CCn1c(SCC(=O)Nc2cccc(C(=O)/C=C/c3ccc(Br)cc3)c2)nc2ccccc2c1=O — higher, 99.8%
- N#Cc1c(Nc2ccccc2)nn2c(-c3ccc([N+](=O)[O-])cc3)ccnc12 — higher, 98.3%
- O=C(CCn1c[n+](CC(=O)c2ccc(-c3ccccc3)cc2)c2ccccc21)Nc1cccc2cccnc12 — higher, 71.5%
- COc1ccc(OC)c(-c2nc(SCC(=O)c3ccc(Br)cc3)nc(Nc3ccc(S(N)(=O)=O)cc3)c2C#N)c1 — lower, 41.4%
- CCO/C=N/C1=C(C#N)C(c2ccc(OC)cc2)c2sc3c(CC)cccc3c2O1 (configuration not stated) — lower, 48.7%
- CN(C)CCN(C)c1ccc2ncc(C#Cc3cncc(C(=O)Nc4ccc(CN5CCN(C)CC5)c(C(F)(F)F)c4)c3)n2n1 — higher, 90.9%
- NC(=O)c1c(NC(=O)c2ccccc2C(F)(F)F)sc2c1CCC(=O)C2 — lower, 37.5%
- NC(N)=Nc1ccc(Oc2cccc(NC(N)=Nc3ccc(I)cc3F)c2)cc1 — higher, 86.4%
- CCO/C=N/C1=C(C#N)C(c2ccc(F)cc2)c2sc3c(C)cccc3c2O1 (configuration not stated) — lower, 20.2%
- COc1cc(-c2nc(SC(C)C)n(C(C)C)c(=O)c2C#N)ccc1OCc1ccccc1 — lower, 34.4%
- CCCCCc1ccc(S(=O)(=O)Nc2cccc(-c3csc(NCCN4CCN(C)CC4)n3)c2)cc1 — lower, 60.3%
